Assay outcomes from PubChem BioAssay.
TEAD-YAP inh – TEAD-YAP interaction inhibition; HEK-TIYL cells, TEAD-Gal4/YAP UAS-luciferase luminescence; AID 1259422; inhibition, % at 9.12 µM; actives 1.4% (n = 640,000); in the data active = inhibition above about 32%;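 also: 0% = median of test compound wells and 100% = reference inhibitor wells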
FBW7 act – human FBW7 E3 ligase activation, primary screen; AlphaScreen FBW7–phospho-cyclin E peptide binding, activator screen; normalized activity (activation), % at 26.1 µM; actives 0.13% (n = 650,000); in the data active = normalized activity above about 1.9%;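 also: purified mutant Fbw7 with reduced substrate affinity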
GPR151 ag – activates the human receptor GPR151; PathHunter beta-arrestin GPR151 cells, luminescence; actives 1% (n = 650,000); Q8TDV0; activation, % at 11.2 µM; AID 1508602; in the data active = activation above about 4.9%;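 also: 0% = median of compound wells and 100% = cells with positive control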
MITF primary – blocks human microphthalmia-associated transcription factor; actives 0.91% (n = 650,000); AID 1259374; AlphaScreen MITF homodimerization, bead proximity signal; inhibition, % at 2.6 µM; O75030; in the data active = inhibition above about 50%;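 also: 0% = vehicle wells with protein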
GPR151 conf act – human GPR151 activation, confirmation screen; GPR151 PathHunter beta-arrestin cells, luminescence, 90 min; % of EA-reagent control over plate median; shares compounds with GPR151 ag; activation, % at 11.2 µM; 6,700 tested, under 10 active;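 active = mean percent activation across replicates above the confirmation screen cutoff of 4.91%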
GPR119 ag – counter-screen for GPR151 activators: effect on human GPR119; activation, % at 11.2 µM; actives 0.3% (n = 6,700); AID 1508611; GPR119 PathHunter beta-arrestin cells, luminescence, 90 min; 0 = compound-well median, 100 = enzyme-acceptor control; shares compounds with GPR151 ag;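 active = mean percent activation in the counterscreen above 29.09%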;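 also: counterscreen on off-target GPR119 to flag nonselective hits from the GPR151 activator screen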
Target sequence (Q8TDV5 whole entry, looked up): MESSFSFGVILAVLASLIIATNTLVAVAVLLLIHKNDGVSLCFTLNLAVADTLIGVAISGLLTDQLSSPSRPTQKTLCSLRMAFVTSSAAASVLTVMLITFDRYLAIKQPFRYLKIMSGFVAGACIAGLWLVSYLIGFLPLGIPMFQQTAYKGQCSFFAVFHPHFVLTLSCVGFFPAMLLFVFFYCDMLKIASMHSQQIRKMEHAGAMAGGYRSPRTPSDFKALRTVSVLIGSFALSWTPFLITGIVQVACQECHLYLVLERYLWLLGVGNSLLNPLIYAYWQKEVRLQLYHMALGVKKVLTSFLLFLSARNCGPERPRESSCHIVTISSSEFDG
* = called active by the depositor; · = not tested or not shown. Rows were chosen to be rich in hits. Some 3.5% of all compounds tested hit in one or more screens of this group.

SMILES	TEAD-YAP inh	FBW7 act	GPR151 ag	MITF primary	GPR151 conf act	GPR119 ag
O=C(Nc1ccc(I)cc1)Nc1ccc2c(c1)OCO2	-29.9	0.0	5.8*	-1.0	-0.8	-11.9
CCOc1ccc(/C=C2/N=C(c3cncc(Br)c3)OC2=O)cc1	3.9	-0.1	5.0*	17.6	-0.4	-10.8
O=C(c1ccc(CN2C(=O)CCn3nccc32)cc1)N1CCOCC1	-1.9	-0.2	7.2*	1.2	-0.1	-9.1
O=C(Cn1c(=O)oc2ccccc21)NCc1ccc(F)cc1	-4.0	0.0	0.9	14.7	·	·
CC1Cc2nc(SCC(=O)NCc3ccccc3)n(C)c(=O)c2S1 (configuration not stated)	-2.8	0.7	6.4*	10.6	0.6	4.6
COCCn1c(SCC(=O)N2CCCC2=O)nnc1-c1ccncc1	11.8	-0.1	5.3*	8.7	-1.2	0.5
CC(=O)c1ccc(NC(=O)NS(=O)(=O)c2ccc(C)cc2)cc1	-6.5	-0.2	5.4*	0.1	0.5	6.7
CCOc1ccccc1CNc1sc2c(c1C(=O)Nc1ccc(OC)cc1)CCC2	6.3	-0.1	1.8	-2.2	·	·
Fc1cc(-c2ccnc(Nc3ccc(-n4cnc(C(F)(F)F)n4)cc3)n2)cc(N2CCN(C3CC3)CC2)c1	9.4	0.3	-1.0	13.0	·	·
COc1ccc(/C=N/NC(=O)c2cc(-c3cccc(OC)c3)n[nH]2)cc1	-4.3	0.3	1.5	8.2	·	·
COc1ccc(Cl)cc1C(=O)NC1C2CC3CC(C2)CC1C3 (configuration not stated)	7.8	0.1	5.0*	8.3	0.6	1.4
Cc1ccc(C(=O)CSC2=C(C#N)C3(CCCC3)C(C#N)C(=O)N2)cc1 (configuration not stated)	12.7	-0.2	2.6	0.2	·	·
Cc1ccc(NC(=O)c2cc(S(=O)(=O)N3CCCCCC3)ccc2F)cc1Cl	-11.7	-0.2	6.2*	-6.6	0.6	-9.7
CCOc1ccc(C(=O)C(C)Sc2nc(C)cc(=O)[nH]2)cc1 (configuration not stated)	-7.2	-0.1	5.1*	-1.6	1.2	9.2
COCCOC(=O)C1=C(C)NC2=C(C(=O)CC(c3cccs3)C2)C1c1cccs1 (configuration not stated)	-4.8	0.0	0.3	-17.3	·	·
O=C(OCc1ccc(F)cc1F)c1cccc([N+](=O)[O-])c1	0.6	0.0	1.7	9.2	·	·
O=C(Nc1ccc2c(c1)Cc1ccccc1-2)c1cc(Cl)ccc1Cl	8.0	-0.1	0.1	-7.5	·	·
COc1ccccc1N1CCN(C(=O)c2cnc(N3CCN(c4ncccn4)CC3)c3ccccc23)CC1	23.5	-0.1	5.3*	5.8	1.9	14.4
Cc1ccc2c(c1)c(=O)c1ccccc1n2CC(=O)Oc1ccc(C#N)cc1	-22.3	0.2	-1.4	5.3	·	·
O=C1N[C@@H](Cc2cnc[nH]2)C(=O)N2CCN(C(=O)c3ccc(F)cc3)C[C@H]12	-2.7	-0.2	6.0*	-20.4	0.9	12.3
Cc1nc(SCc2cccc(Oc3ccccc3)c2)n[nH]1	25.8	-0.1	7.9*	2.3	0.1	-1.2
Cc1csc(NC(=O)NC2CC(=O)N(c3cccc(F)c3)C2)n1 (configuration not stated)	-17.9	0.0	-0.3	-11.4	·	·
Cc1cc2c(cc3c(=O)n(CC(=O)O)ncn32)o1	-31.4	0.3	1.6	-4.0	·	·
Cc1nn(Cc2ccccc2Cl)c(Cl)c1/C=C/C(=O)OCC#N	-22.8	-0.1	10.3*	3.3	-0.5	1.4
Cc1ccc(-c2cc(C(=O)N3CCOCC3)[nH]n2)cc1C	-61.7	-0.1	0.3	1.9	·	·
SMILES	TEAD-YAP inh	FBW7 act	GPR151 ag	MITF primary	GPR151 conf act	GPR119 ag
CCC(C)N1C(=O)S/C(=C/c2cccc(OC)c2)C1=O (configuration not stated)	-52.9	-0.1	0.5	-10.4	·	·
O=c1[nH]nc(SCc2cccc(Oc3ccccc3)c2)c(=S)[nH]1	4.1	0.0	-1.3	4.8	·	·
COc1ccc(CN2CCN(C(=O)c3ccccc3F)CC2)cc1OCc1ccccc1	4.1	0.2	1.9	43.0	·	·
O=C(NNC(=S)NCc1ccccc1)c1ccc(Br)o1	6.6	0.0	6.3*	3.2	-0.7	-2.9
CN(C)c1ccc(NC(=O)CC2NCCNC2=O)cc1 (configuration not stated)	-4.6	-0.3	5.0*	7.0	-0.6	1.2
O=C(CN(CCc1ccccc1)S(=O)(=O)c1ccc(Cl)cc1)N1CCN(c2ccc(F)cc2)CC1	7.8	0.1	0.9	-8.6	·	·
Cc1ccc(/C=C2\C(=O)NC(=O)N(c3ccc(F)cc3)C2=O)o1	1.9	-0.1	1.2	0.3	·	·
O=C(Nc1ccc(-c2nc3ccc(-c4nc5ccccc5o4)cc3[nH]2)cc1)C1CCCCC1	-4.7	0.1	4.9*	16.5	0.9	16.2
Oc1ccc(/C=N\Nc2nncc(-c3ccccc3)n2)cc1	-1.1	0.6	-0.2	4.5	·	·
